High-throughput results deposited in PubChem by Johns Hopkins Ion Channel Center.
KCNQ2 pot = enhances the rat KCNQ2 potassium channel; B-score at 10 µM; O88943; 0.54% of 310,000 active; CHO-K1 KCNQ2, FluxOR thallium flux fluorescence; hits give high values;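 active = fluorescence ratio B-score at least 3 SD of library B-scores, with initial fluorescence B-score within 3 of them, cut at about 5.3 in these data; same plate scores as AID 2156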;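 also: B-score of peak minus minimum over baseline fluorescence ratio after K+ and Tl+ stimulus; positive B-score means potentiation of KCNQ2 with more thallium influx and brighter signal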
KCNQ2 inh = KCNQ2 (rat) channel inhibition; O88943; CHO-K1 KCNQ2, FluxOR thallium flux, 20 min; hits give low values; B-score at 10 µM; 1.1% of 310,000 active;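 active = fluorescence ratio B-score at most minus 3 library SDs, with starting brightness B-score within 2 library SDs, cut at about -5.5 in these data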
KCNQ2 inh conf = confirmation of rat KCNQ2 potassium channel inhibitors; KCNQ2-expressing cells, thallium flux, inhibition; hits give low values; shares compounds with KCNQ2 inh; 57% of 1,000 active; activity change, negative = inhibition, % at 10 µM
KCNQ1 spec = selectivity of KCNQ2 inhibitors against human KCNQ1; shares compounds with KCNQ2 inh; KCNQ1-expressing cells, FluxOR thallium flux fluorescence; hits give low values; activity change, negative = inhibition, % at 10 µM; 15% of 1,000 active;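 active = activity change at least 3 SD of negative controls below their mean in both duplicate wells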;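 also: CHO cells stably transfected with KCNQ1 and depolarized by potassium stimulus; peak minus minimum fluorescence over baseline after thallium addition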
CHO Tl ctr = KCNQ2 inhibitor counter-screen hit in parental CHO cells; shares compounds with KCNQ2 inh; thallium flux counter-screen; hits give low values; activity change, % at 10 µM; 14% of 1,000 active; AID 493029
KCNQ2 patch conf = confirmation of rat KCNQ2 potassium channel inhibitors | shares compounds with KCNQ2 inh | KCNQ2-expressing cells, automated patch clamp current | calls only at 10 µM | 49% of 550 active | AID 588531
Numbers stand for hits. Compounds with a hit are over-represented: about 1.6% of the library has one in this group of screens. Unless noted, no rule for the calls is given here.

How did Cc1cc(OCc2cc(C(=O)NCCN3CCCCC3CO)no2)cc(C)c1Cl (configuration not stated) do in these assays?
KCNQ2 pot: inactive; KCNQ2 inh: -7.87

What do the screens show for `CCN1C(=O)/C(=C/c2cccs2)SC1=Nc1ccc(OC)cc1`?
KCNQ2 pot: inactive; KCNQ2 inh: inactive

How did Cc1ccc2cc(C(c3nnnn3C3CCCC3)N3CCN(c4ccccc4)CC3)c(=O)[nH]c2c1 (configuration not stated) do in these assays?
KCNQ2 inh: inactive

What do the screens show for `CC1CCCCC1NC(=O)/C(C#N)=C/c1ccccc1F` (configuration not stated)?
KCNQ2 inh: inactive

What do the screens show for `CCc1ccc(Nc2n[n+](-c3ccccc3)c(-c3c(Cl)cccc3Cl)s2)cc1`?
KCNQ2 inh: inactive

Results for CCC(=O)N1CCN(c2ccccc2NC(=O)COc2cccc(C)c2)CC1 ?
KCNQ2 pot: inactive; KCNQ2 inh: -10; KCNQ2 inh conf: -28%; KCNQ1 spec: inactive; CHO Tl ctr: inactive; KCNQ2 patch conf: active

Results for COc1ccc(-c2cc(C(=O)Nc3cc(C)on3)c3ccccc3n2)c(OC)c1 ?
KCNQ2 inh: inactive

How did CC(=O)C(Cc1ccccc1)NC(=O)CCl (configuration not stated) do in these assays?
KCNQ2 inh: inactive

How did COc1ccc2ccccc2c1CN(C)Cc1ccccc1 do in these assays?
KCNQ2 pot: inactive; KCNQ2 inh: inactive

What do the screens show for `COc1ccc(OC)c(C(=O)Nc2c(O)ccc3ccccc23)c1`?
KCNQ2 pot: inactive; KCNQ2 inh: inactive

What do the screens show for `Cc1cccc2c1N1C(=O)c3c(C(=O)O)cccc3C1CC2C` (configuration not stated)?
KCNQ2 inh: inactive

Results for COc1ccc(NC(=O)NC2CCCc3ccccc32)cc1 (configuration not stated) ?
KCNQ2 inh: inactive

What do the screens show for `Cc1ccnc(NS(=O)(=O)c2ccc3ccccc3c2)n1`?
KCNQ2 pot: inactive; KCNQ2 inh: inactive

Results for O=[N+]([O-])c1ccc(Sc2cccc[n+]2[O-])c2nonc12 ?
KCNQ2 pot: inactive; KCNQ2 inh: -15; KCNQ2 inh conf: -64%; KCNQ1 spec: -57%; CHO Tl ctr: -60%; KCNQ2 patch conf: inactive

How did O=C(/C=C\c1ccc2c(c1)OCO2)CC1(O)C(=O)Nc2ccccc21 (configuration not stated) do in these assays?
KCNQ2 pot: inactive; KCNQ2 inh: inactive

What do the screens show for `COc1ccc(-n2c(CCC(=O)O)ccc2-c2ccc(F)cc2)c(OC)c1`?
KCNQ2 pot: inactive; KCNQ2 inh: inactive

Results for CC(C)(C)c1nc(SCC(=O)N2CCCC2)c2ccccc2n1 ?
KCNQ2 pot: inactive; KCNQ2 inh: inactive

Results for COc1ccc(NC(=O)CCCC(=O)c2ccccc2)c(OC)c1 ?
KCNQ2 inh: inactive

Results for Brc1cccc(CNc2nc3ccccc3n2CCN2CCOCC2)c1 ?
KCNQ2 pot: inactive; KCNQ2 inh: -8.44; KCNQ2 inh conf: inactive; KCNQ1 spec: inactive; CHO Tl ctr: inactive

Results for COc1ccccc1NC(=O)C(C)OC(=O)C1CCC(C(C)(C)C)CC1 (configuration not stated) ?
KCNQ2 pot: inactive; KCNQ2 inh: -8.4; KCNQ2 inh conf: -31%; KCNQ1 spec: inactive; CHO Tl ctr: inactive; KCNQ2 patch conf: inactive

What do the screens show for `CCc1cccc(C)c1NC(=O)C1CCCN1C(=O)NCc1ccccc1` (configuration not stated)?
KCNQ2 inh: inactive

Results for O=C(NCCCN1CCN(c2ccc(F)cc2)CC1)NC12CC3CC(CC(C3)C1)C2 ?
KCNQ2 pot: inactive; KCNQ2 inh: -8.2; KCNQ2 inh conf: inactive; KCNQ1 spec: inactive; CHO Tl ctr: inactive

What do the screens show for `CCOC(=O)c1cnc2ccc(C)cc2c1Sc1ccccc1`?
KCNQ2 pot: inactive; KCNQ2 inh: -7.1; KCNQ2 inh conf: -28%; KCNQ1 spec: inactive; CHO Tl ctr: inactive; KCNQ2 patch conf: active

What do the screens show for `N#Cc1ccc(COC(=O)c2cnc3ccccc3n2)cc1`?
KCNQ2 pot: inactive; KCNQ2 inh: inactive

How did O=C(N1CCN(c2ccccc2F)CC1)C12CC3CC(CC(C3)C1)C2 do in these assays?
KCNQ2 pot: inactive; KCNQ2 inh: -7.6; KCNQ2 inh conf: -26%; KCNQ1 spec: inactive; CHO Tl ctr: inactive; KCNQ2 patch conf: active

Results for O=C(COC(=O)c1cccc(NS(=O)(=O)/C=C/c2ccccc2)c1)Nc1ccccc1OC(F)F ?
KCNQ2 inh: inactive

Results for O=C(COc1ccc(F)cc1Cl)Nc1ccccc1C(=O)N1CCCCC1 ?
KCNQ2 pot: inactive; KCNQ2 inh: -8.6; KCNQ2 inh conf: -22%; KCNQ1 spec: inactive; CHO Tl ctr: inactive; KCNQ2 patch conf: active

What do the screens show for `COc1ccccc1C(=O)NCC(c1cccs1)N1CCc2ccccc21` (configuration not stated)?
KCNQ2 pot: inactive; KCNQ2 inh: -7.2; KCNQ2 inh conf: inactive; KCNQ1 spec: inactive; CHO Tl ctr: inactive

Results for c1ccc(C(c2nnnn2C2CCCC2)N2CCN(c3nc4ccccc4s3)CC2)cc1 (configuration not stated) ?
KCNQ2 inh: inactive

What do the screens show for `O=S(=O)(Nc1cccc(-n2cnnn2)c1)c1ccccc1F`?
KCNQ2 pot: inactive; KCNQ2 inh: inactive

Results for O/N=C/c1ccc(OCc2ccccc2)c(Br)c1 ?
KCNQ2 inh: inactive

Results for CC(C)(C)N(Cc1ccccc1)C(=O)COC(=O)c1cccc([N+](=O)[O-])c1 ?
KCNQ2 pot: inactive; KCNQ2 inh: -7; KCNQ2 inh conf: inactive; KCNQ1 spec: inactive; CHO Tl ctr: inactive

Results for O=C(NCC(c1ccco1)N1CCc2ccccc2C1)C(=O)Nc1ccc(F)cc1F (configuration not stated) ?
KCNQ2 pot: inactive; KCNQ2 inh: -6.7; KCNQ2 inh conf: -26%; KCNQ1 spec: inactive; CHO Tl ctr: inactive; KCNQ2 patch conf: inactive

How did CCNC(=S)Nc1cccc(F)c1C do in these assays?
KCNQ2 pot: inactive; KCNQ2 inh: inactive

How did COc1ccc(S(=O)(=O)N2CCc3ccccc32)cc1C(=O)NCCc1ccccn1 do in these assays?
KCNQ2 pot: inactive; KCNQ2 inh: inactive

Results for CC/C(=N\NS(C)(=O)=O)c1ccccc1 ?
KCNQ2 pot: inactive; KCNQ2 inh: inactive

How did COc1ccc(/C=N/NC(=O)COc2ccccc2-c2ccccc2)cc1 do in these assays?
KCNQ2 inh: inactive

Results for CCOc1ccccc1C(=O)N(Cc1ccccc1)Cc1cc2cc3c(cc2[nH]c1=O)OCCO3 ?
KCNQ2 pot: inactive; KCNQ2 inh: inactive

What do the screens show for `CCC(C)NC(=O)CCc1c(C)nc2c(c(C)nn2-c2ccccc2)c1C` (configuration not stated)?
KCNQ2 pot: inactive; KCNQ2 inh: inactive

What do the screens show for `Cc1c(C(=O)N2CCCCC2)c(S(=O)(=O)NCc2ccc(Cl)cc2)c(C)n1C`?
KCNQ2 inh: inactive

Results for COc1ccc(OC)c(/C=C/C(=O)N2CCCc3ccccc32)c1 ?
KCNQ2 pot: inactive; KCNQ2 inh: -7.02; KCNQ2 inh conf: -38.0%; KCNQ1 spec: inactive; CHO Tl ctr: inactive; KCNQ2 patch conf: inactive
